Screening data from PubChem BioAssay.
Rows were chosen to be rich in hits. Some 3.1% of all compounds tested hit in one or more screens of this group.
HIV Env fusion = blocks HIV Env-driven cell-cell fusion | HeLa-JRFL Env/CEM21 cell fusion, luciferase | inhibition, % at 12.3 µM | 360,000 tested, 1.1% active | AID 651610;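 active = mean replicate inhibition score of at least 50 and every replicate individually at or above 50; inconclusive = only one of the two criteria met; inactive = mean below 50 and not all replicates reaching 50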
GSIS activator = primary screen for activators of insulin secretion dependent on glucose, INS-1E cells, GLuc reporter luminescence; INS-1E GLuc reporter insulin secretion, 2-3 h; activation, % at 16.6 µM; 370,000 tested, 0.61% active;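 active = lowest replicate activation of at least 40%, so every replicate reaches that level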
miR-122 sensor = inhibitors of miR-122 in Huh7 cells. AID 602342. 340,000 tested, 0.3% active. Huh7 miR-122 Renilla luciferase sensor, 48 h; neutral wells = 0, positive control = 100. activation (reporter increase), % at 12.5 µM;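 active = mean replicate activation score at least 90 and every replicate individually at or above 90; inconclusive = only one of the two criteria met; inactive = neither criterion met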;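 also: higher luciferase means less miR-122 activity so hits act as miR-122 inhibitors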
C2C12 statin = suppression of simvastatin myotoxicity; C2C12 myotubes + simvastatin, ATP luminescence, 48 h; scaled: DMSO 0, geranylgeraniol control 100; rescue of ATP level, % at 7.49 µM; 330,000 tested, 0.78% active;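 active = mean ATP rescue above about 67%, or every replicate alone reaching that limit, limit read from the data, passing the limit was not always enough; inconclusive = no clear call, values can overlap the other calls; inactive = mean under the limit and some replicate under it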;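 also: myotubes were challenged with 10 µM simvastatin during compound exposure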
EWS-Fli inh = inhibitors of EWS/Fli oncoprotein transcriptional activity | A673 NR0B1-luciferase reporter, viability-normalised | inhibition, % at 12.6 µM | 350,000 tested, 0.67% active;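 active = mean inhibition of at least 50% after viability correction, with every replicate also passing that limit; inconclusive = mean reaches 50% but only one of two replicates passes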;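 also: firefly luciferase signal divided by Alamar Blue viability fluorescence both relative to DMSO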
PAX8 inh HTS = PAX8 transcriptional activity inhibition; RMG-I TPO-luciferase reporter, SteadyGlo, 24 h; inhibition, % at 12.6 µM; 360,000 tested, 1.2% active;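 active = mean replicate inhibition at least 60% with every replicate also reaching 60%; inconclusive = only one of the two criteria is met; inactive = mean below 60% and not all replicates reaching 60%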;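 also: luciferase light reporting Pax8 driven TPO promoter activity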
Large screens that a line does not name were inactive; [ ] = remark or other dose.

COc1ccc2c3c(n(C)c2c1)[C@@H](CO)N(C(=O)Nc1c(C)noc1C)CC31CCN(CC2CC2)CC1	none (no result: HIV Env fusion, miR-122 sensor, C2C12 statin, PAX8 inh HTS)
COC(=O)c1c(NC(=O)COc2ccc(Cl)cc2)sc2c1CC(C)(C)NC2(C)C	HIV Env fusion 57 (no result: miR-122 sensor, EWS-Fli inh)
CCc1nnc(NC(=O)C(c2ccccc2)c2ccccc2)s1	GSIS activator 103 (no result: miR-122 sensor)
O=C(Cc1cccs1)NC(c1ccccc1)c1ccccc1	none (no result: miR-122 sensor, C2C12 statin)
COc1ccc(CN(C)C[C@H]2Oc3ccc(NS(=O)(=O)c4ccc(F)cc4)cc3CC(=O)N([C@@H](C)CO)C[C@@H]2C)cc1	C2C12 statin 67 (no result: HIV Env fusion)
CC(=O)Nc1ccc(S(=O)(=O)N2CCC(C(=O)NCc3ccco3)CC2)cc1	none (no result: miR-122 sensor, C2C12 statin)
Cc1cc(-c2nnc3n2N=C(c2ccccc2Br)CS3)n[nH]1	none (no result: GSIS activator, miR-122 sensor, C2C12 statin)
COCC(=O)Nc1ccc2c(c1)C(=O)N(C)C[C@H](OC)[C@H](C)CN(Cc1ccncc1)[C@@H](C)CO2	none
O=C(CCl)Nc1ccc(Oc2cnc3ccccc3n2)cc1	HIV Env fusion 55 (no result: GSIS activator, C2C12 statin, EWS-Fli inh, PAX8 inh HTS)
Clc1ccccc1CNc1ncnc2nc[nH]c12	C2C12 statin 101 (no result: GSIS activator)
O=S(=O)(NCCC1=CCCCC1)c1ccccc1Br	miR-122 sensor 139.9
C[C@H](CO)N1C[C@H](C)[C@@H](CN(C)Cc2ccccc2)Oc2ccc(NS(=O)(=O)c3ccc(Cl)cc3)cc2CC1=O	none
COc1ccc(-c2cc(C3CCN(c4ccc(C(C)=O)cc4[N+](=O)[O-])CC3)[nH]n2)cc1	PAX8 inh HTS 84.9 (no result: GSIS activator, C2C12 statin, EWS-Fli inh)
Cc1cccc(-c2nnc3n2N=C(c2ccccc2Br)CS3)c1	C2C12 statin 103 (no result: HIV Env fusion, GSIS activator, EWS-Fli inh, PAX8 inh HTS)
O=C(NC[C@@H]1CC[C@H]2[C@H](CN2Cc2cccc(Cl)c2)O1)C1CC1	none (no result: GSIS activator, miR-122 sensor, C2C12 statin)
COc1ccccc1C#Cc1ccc([C@H]2[C@H](C#N)N(C(=O)C3CCC3)[C@H]2CO)cc1	PAX8 inh HTS 106 (no result: miR-122 sensor)
C[C@@H]1CN([C@@H](C)CO)C(=O)Cc2cc(NC(=O)Nc3ccc(C(F)(F)F)cc3)ccc2O[C@@H]1CN(C)CC1CCCCC1	none
C[C@H]1CN([C@@H](C)CO)S(=O)(=O)c2ccc(C#CC3(O)CCCC3)cc2O[C@@H]1CN(C)C(=O)c1ccccc1	none (no result: PAX8 inh HTS)
CC(C)NC(=O)Nc1ccc2c(c1)C(=O)N([C@@H](C)CO)C[C@@H](C)[C@H](CN(C)Cc1ccc(Oc3ccccc3)cc1)O2	none (no result: HIV Env fusion)
Cc1ccc2c(c1)nnn2C1CCN(S(=O)(=O)c2ccc(C(=O)N3C(C)CCCC3C)cc2)CC1 (configuration not stated)	HIV Env fusion 67 (no result: GSIS activator, EWS-Fli inh, PAX8 inh HTS)
CCCCNC(=O)C1(C)CCCCN1Cc1ccc(-c2ccccc2)cc1 (configuration not stated)	none
CCN1/C(=C\C(=S)Nc2ccccc2)Sc2ccccc21	none (no result: GSIS activator)
COc1ccc2c3c(n(C)c2c1)[C@@H](CO)N(Cc1ccccc1OC)CC31CN(CC2CC2)C1	none (no result: miR-122 sensor, C2C12 statin, PAX8 inh HTS)
S=c1nc(-c2ccco2)[nH][nH]1	C2C12 statin 96 (no result: HIV Env fusion, GSIS activator, EWS-Fli inh, PAX8 inh HTS)
CCOc1ccc(/C=C2\SC(=S)N(NS(=O)(=O)c3ccccc3)C2=O)cc1OC	GSIS activator 62.3 (no result: miR-122 sensor, C2C12 statin)
C[C@H]1CN([C@@H](C)CO)S(=O)(=O)c2ccc(Br)cc2O[C@H]1CN(C)S(=O)(=O)c1ccc(F)cc1	HIV Env fusion 63.3[16.7 µM]
CCCCC(=O)NC(c1ccccc1)c1ccc2cccnc2c1O (configuration not stated)	PAX8 inh HTS 87
O=C(NCc1ccco1)c1ccccc1NS(=O)(=O)c1ccc2c(c1)OCCO2	C2C12 statin 109 (no result: HIV Env fusion, GSIS activator, EWS-Fli inh, PAX8 inh HTS)
C[C@@H](NC(=O)C[C@@H]1CC[C@@H](NC(=O)c2cccnc2)[C@@H](CO)O1)c1ccccc1	none
Cc1ccc(S(=O)(=O)N(C)C[C@@H]2Oc3cc(-c4cccc(F)c4)ccc3S(=O)(=O)N([C@@H](C)CO)C[C@@H]2C)cc1	none
COCC#Cc1cnc2c(c1)C(=O)N([C@H](C)CO)C[C@@H](C)[C@@H](CN(C)Cc1ccc3c(c1)OCO3)O2	none
CCOc1ccc(-n2c(SCC(=O)Nc3ccc4c(c3)OCO4)nc3ccccc3c2=O)cc1	none (no result: GSIS activator, C2C12 statin, EWS-Fli inh)
O=C(NCCOC(=O)c1ccccc1)c1ccc([N+](=O)[O-])cc1	none
COC(=O)c1c(C)[nH]c(C(=O)/C=C/c2ccc(C)cc2)c1C	EWS-Fli inh 91 (no result: miR-122 sensor, C2C12 statin)
Cc1csc(SCC(=O)Nc2cc(S(=O)(=O)N3CCCC3)ccc2Cl)n1	none (no result: HIV Env fusion, C2C12 statin, EWS-Fli inh, PAX8 inh HTS)
c1coc(CNc2c3c(nc4ccccc24)CCC3)c1	HIV Env fusion 75 (no result: GSIS activator, EWS-Fli inh, PAX8 inh HTS)
